Sampled rows, rich in hits. Any-hit rate of the full collection: about 9.2%.
HPGD block – blocks human HPGD enzyme activity; 150,000 tested, 4.3% active; Potency, µM, actives largely listed as inhibitors; purified HPGD, NADH fluorescence kinetic, PGE2 substrate
Target sequence (P15428 whole entry, looked up): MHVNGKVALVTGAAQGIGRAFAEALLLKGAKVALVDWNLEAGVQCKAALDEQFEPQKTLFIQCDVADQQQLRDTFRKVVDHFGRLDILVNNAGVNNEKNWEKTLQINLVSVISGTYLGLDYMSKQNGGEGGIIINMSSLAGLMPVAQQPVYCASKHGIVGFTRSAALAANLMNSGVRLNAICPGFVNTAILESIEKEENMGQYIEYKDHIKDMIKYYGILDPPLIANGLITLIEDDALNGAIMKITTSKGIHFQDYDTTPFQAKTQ
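20 nM HPGD preincubated 15 min at room temperature with compound in 50 mM Tris-HCl pH 8, 0.01% Tween 20. Started with 1 mM NAD+ and 30 uM prostaglandin E2; NADH fluorescence (360/450 nm) read 5 times over 30-s intervals, last minus first.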
HTT cytoprotect – Huntington cell model cytoprotection by ATP luminescence. PC12 HTT-Q103 induced, cytoprotection, ATP luminescence, 40 h. Potency, µM (highest dose often 56.4 µM), usual class: activators. 230,000 tested, 0.14% active; active = well fitted curve in the direction sought with a large enough effect; inconclusive = small, poorly fitted or top-dose-only effect, or another doubt; inactive = no such curve, though single readings can be large; an effect the other way counts as inactive or inconclusive; also: nearly all actives have a fitted effect of over 45% in size
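Quantitative HTS on tebufenozide-induced (100 nM) PC12 cells expressing HTTQ103 exon 1–GFP; compounds tested as a concentration series; survival measured via cellular ATP.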
LMNA splice mod – LMNA splicing modulation | HeLa LMNA splicing GFP/RFP minigene ratio, 48 h | Potency, µM (titrated, usually from 46.1 µM), usual class: inhibitors | 200,000 tested, 0.01% active; active = well fitted inhibition curve with a large enough effect in the signal ratio, with a control signal flat, not every such curve was filed as active; inconclusive = small, poorly fitted or top-dose-only effect, or effect the other way, or a change in a side signal; the % refers to the signal ratio
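S3 HeLa stable clones carrying a lamin A-EGFP splicing minigene plus DsRed2 were seeded at 600 cells/well in Opti-MEM with 2% FBS, pin-dosed and incubated 48 h at 37°C. Acumen cytometry (488 nm) gave the GFP/RFP total-intensity ratio.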
KDM4E inh – blocks human JMJD2E demethylase activity; B2RXH2; JMJD2E catalytic domain, FDH-coupled NADH fluorescence (FDH is formaldehyde dehydrogenase); Potency, µM (top dose mostly 57.1 µM), usual class: inhibitors; 230,000 tested, 1.6% active; AID 2147; also: nearly all actives have a fitted effect of over 50% in size
Target sequence (B2RXH2 1-337 limits assumed): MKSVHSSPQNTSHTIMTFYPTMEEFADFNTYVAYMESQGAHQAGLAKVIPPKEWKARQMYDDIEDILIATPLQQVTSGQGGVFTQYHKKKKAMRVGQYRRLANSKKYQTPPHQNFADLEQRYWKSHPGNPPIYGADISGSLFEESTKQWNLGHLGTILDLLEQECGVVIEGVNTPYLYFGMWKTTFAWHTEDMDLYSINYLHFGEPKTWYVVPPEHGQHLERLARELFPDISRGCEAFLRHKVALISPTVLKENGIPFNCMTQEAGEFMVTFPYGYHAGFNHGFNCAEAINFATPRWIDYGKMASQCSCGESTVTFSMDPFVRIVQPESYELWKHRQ
ALDH1A1 inh – ALDH1A1 (human) enzyme inhibition | P00352 | Purified ALDH1A1, NADH fluorescence, propionaldehyde substrate | Potency, µM (titrated, usually from 75.3 µM), actives largely listed as inhibitors | 220,000 tested, 7.3% active | AID 1030
HttQ103 aggreg – inhibitors of mutant huntingtin aggregate formation in PC12 cells; 220,000 tested, 1.1% active; PC12 HttQ103-GFP aggregates, Acumen cytometry, 40 h; Potency, µM (highest dose often 46.1 µM), hits mostly inhibitors; active = well fitted curve in the direction sought with a large enough effect; inconclusive = small, poorly fitted or top-dose-only effect, or another doubt; inactive = no such curve, though single readings can be large; an effect the other way counts as inactive or inconclusive; also: nearly all actives have a fitted effect of over 60% in size
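Compounds (qHTS titration) were added to PC12 cells expressing an ecdysone-driven HTT exon 1 Q103–GFP fusion after induction with 100 nM tebufenozide. Aggregate formation was measured as GFP objects in cell lysates.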
A number is an active result; [ ] = dose if it differs, or a comment. Unless noted, calls follow the shape of the dose curve; as a rule, active = well fitted inhibition curve with a large enough effect (not every such curve was filed as active); inconclusive = small, poorly fitted or top-dose-only effect, or another doubt; inactive = no such curve, though single readings can be large or run the other way.

CC(=O)c1c(C)oc2c1C(=O)c1ccccc1C2=O was read as HPGD block inactive, HTT cytoprotect inactive[10 µM], LMNA splice mod inconclusive, KDM4E inh inactive, ALDH1A1 inh inactive and HttQ103 aggreg 7.1µM.
NC(Cc1ccccc1)(C(=O)O)C(=O)O was read as HPGD block inactive, HTT cytoprotect inactive[10 µM] and ALDH1A1 inh inactive[13.5 µM].
For O=C(NNC(=O)c1ccccc1Cl)c1cccs1 the results were HPGD block inactive, HTT cytoprotect inactive[10 µM], LMNA splice mod inactive, KDM4E inh inactive, ALDH1A1 inh inactive and HttQ103 aggreg inactive.
For COc1ccc2c(c1OC)C(=O)N1N=C(c3ccc(-c4ccccc4)cc3)CC21 (stereo not drawn) the results were HTT cytoprotect inactive, KDM4E inh inactive, ALDH1A1 inh inconclusive and HttQ103 aggreg inactive.
CCCn1cc(S(=O)(=O)c2cccc(Cl)c2)c(=O)c2cc(F)c(N3CCN(CC)CC3)cc21 was read as LMNA splice mod inactive.
`N#CC1=C2SCC(O)(c3ccccc3)N2C(=O)CC1c1ccccc1` (stereo not drawn) gave HPGD block inactive, HTT cytoprotect inactive, LMNA splice mod inconclusive, KDM4E inh inactive, ALDH1A1 inh inconclusive and HttQ103 aggreg inconclusive.
For N#CCSc1nc(Nc2ccc3c(c2)OCO3)c2ccccc2n1 the results were HPGD block inconclusive, HTT cytoprotect inactive, LMNA splice mod inconclusive, KDM4E inh inactive, ALDH1A1 inh inactive and HttQ103 aggreg 25µM.
Cc1ccc(CNc2ncnc3cc(Cl)ccc23)o1 was read as HPGD block inactive, HTT cytoprotect inactive, LMNA splice mod inconclusive, KDM4E inh inactive, ALDH1A1 inh inactive and HttQ103 aggreg 12.6µM.
`COC(=O)[C@@H]1[C@H](CCc2ccccc2)NC(=O)N(Cc2ccccc2)[C@@H]1C` gave HPGD block inactive, HTT cytoprotect inactive[10 µM], LMNA splice mod inactive[9.22 µM], KDM4E inh inactive[11.4 µM] and ALDH1A1 inh inactive[13.5 µM].
Screening CC(C)(CO)N=C1NS(=O)(=O)c2cc([N+](=O)[O-])ccc21 returned HPGD block inactive, LMNA splice mod inactive, KDM4E inh inactive, ALDH1A1 inh inactive and HttQ103 aggreg 10µM.
For COc1cc(/C=C(\C#N)C(N)=O)ccc1OS(=O)(=O)c1ccc(C)cc1 the results were HPGD block 28.2µM, HTT cytoprotect inactive[10 µM], LMNA splice mod inactive, KDM4E inh inactive, ALDH1A1 inh 17.8µM and HttQ103 aggreg inactive.
`COC(=O)c1ccc(NC(=O)CC2C(=O)N(c3ccccc3)C(=O)N2C2CCCC2)cc1` (stereo not drawn) gave LMNA splice mod inactive.
For CC(C)c1ccc2c(c1)[C@H]1OCC[C@H]1[C@@H](c1cccs1)N2 the results were HPGD block 7.9µM, LMNA splice mod inconclusive, KDM4E inh inactive, ALDH1A1 inh inactive and HttQ103 aggreg inactive.
`O=C1NCC(c2ccccc2)C1C(=O)N/N=C/c1ccc(Cl)s1` (stereo not drawn) gave LMNA splice mod inactive, KDM4E inh inactive, ALDH1A1 inh inactive and HttQ103 aggreg 0.112µM.
Screening CCCCC[C@H](CC(=O)NO)C(=O)N[C@@H](C(=O)N1CCC[C@H]1CO)C(C)C returned HTT cytoprotect inactive[1.9 µM].
Screening O=C(Nc1cccc(C(=O)O)c1)/C(=C\c1ccc2c(c1)OCO2)NC(=O)c1ccc(Br)o1 returned HTT cytoprotect inactive, KDM4E inh inactive, ALDH1A1 inh inactive and HttQ103 aggreg inactive.
CCOC(=O)c1ccc2c(c1)nc(SCC(=O)c1ccco1)n2CC was read as HPGD block inactive, HTT cytoprotect inactive, LMNA splice mod inactive, KDM4E inh inactive, ALDH1A1 inh inconclusive and HttQ103 aggreg inactive.
Screening CC1=NN=C(c2ccccc2)C(c2c[nH]c3ccccc23)N1O (stereo not drawn) returned HPGD block inactive, LMNA splice mod inactive, KDM4E inh inactive, ALDH1A1 inh inactive and HttQ103 aggreg inactive.
For CN1C(=O)COc2ccc(C(=O)c3oc4ccccc4c3-c3cnc4c(c3)COc3ccccc3-4)cc21 the results were HPGD block inactive, HTT cytoprotect inactive[10 µM], LMNA splice mod inactive, KDM4E inh inactive, ALDH1A1 inh inactive and HttQ103 aggreg inactive.
For O=C(CCl)N(c1ccccc1)c1ccccc1 the results were HTT cytoprotect inactive, KDM4E inh inactive, ALDH1A1 inh 0.045µM and HttQ103 aggreg 10µM.
CC1Cc2ccccc2N1C(=O)COC(=O)c1ccc(O)cc1 (stereo not drawn) was read as HTT cytoprotect inactive[10 µM], KDM4E inh inactive and HttQ103 aggreg inactive[9.22 µM].
For COc1ccc(CNC(=O)c2c(C)oc3c2C(=O)c2ccccc2C3=O)cc1 the results were HPGD block inactive, LMNA splice mod inconclusive, KDM4E inh inactive, ALDH1A1 inh inconclusive and HttQ103 aggreg inconclusive.
`O=C(Nc1cc(C(F)(F)F)ccc1Cl)C(Sc1nnc(-c2cccs2)o1)c1ccccc1` (stereo not drawn) gave HTT cytoprotect inactive[10 µM], LMNA splice mod inconclusive, KDM4E inh inactive, ALDH1A1 inh 1µM and HttQ103 aggreg inactive.
For COc1ccc(-c2nc(NC(=O)CSc3nnc(C)s3)ns2)cc1 the results were HPGD block inconclusive, HTT cytoprotect inactive[1.9 µM], LMNA splice mod inactive, KDM4E inh inconclusive, ALDH1A1 inh inconclusive and HttQ103 aggreg 11µM.
Screening Cc1cc(C)nc(-n2nc(C)cc2NC(=O)CNCc2ccccc2)n1 returned HPGD block inactive, HTT cytoprotect inactive, LMNA splice mod inactive, KDM4E inh inactive, ALDH1A1 inh 8.9µM and HttQ103 aggreg inactive.
`O=C1NCCN1CCN1C(=O)c2ccccc2NC1c1ccccc1` (stereo not drawn) gave HTT cytoprotect inactive[10 µM], KDM4E inh inconclusive and HttQ103 aggreg inactive[9.22 µM].
Screening Cc1nc2ccc(NC(=S)NCc3ccccc3)cc2nc1C returned HTT cytoprotect inactive[10 µM], KDM4E inh inactive, ALDH1A1 inh inactive and HttQ103 aggreg inactive.
`Cc1ccccc1Nc1nc(N)nc(CSc2nnnn2-c2ccccc2)n1` gave HPGD block inactive, HTT cytoprotect inactive[10 µM], LMNA splice mod inactive, KDM4E inh inactive, ALDH1A1 inh 12.6µM and HttQ103 aggreg inactive.
For CCOC(=O)c1c(C)nc(C)c(C(=O)OCC)c1-c1ccc(OC)cc1 the results were HPGD block inactive, HTT cytoprotect inactive[10 µM], LMNA splice mod inactive, KDM4E inh inactive, ALDH1A1 inh inactive and HttQ103 aggreg inactive[9.22 µM].
COc1ccc(NCc2ccccc2[N+](=O)[O-])cc1OC was read as HPGD block inactive, HTT cytoprotect inactive[10 µM], LMNA splice mod inactive, KDM4E inh inconclusive, ALDH1A1 inh inconclusive and HttQ103 aggreg inactive.
CN(C)c1ccc(/C=N/c2cc(-c3ccccc3)nn2-c2ccccc2)cc1 was read as HPGD block inactive, HTT cytoprotect inactive, LMNA splice mod inactive, KDM4E inh inactive, ALDH1A1 inh 7.94µM and HttQ103 aggreg inactive.
`CC/C(C)=N/NS(=O)(=O)c1ccc(C)c([N+](=O)[O-])c1` gave HTT cytoprotect inactive[10 µM], KDM4E inh inactive and HttQ103 aggreg inactive[9.22 µM].
Screening CS/C(=N\S(=O)(=O)c1ccc(Cl)cc1)c1ccccc1 returned HPGD block inactive, HTT cytoprotect inactive[10 µM], LMNA splice mod inactive, KDM4E inh inactive, ALDH1A1 inh inactive and HttQ103 aggreg inactive.
`CCN(CC)c1ccc(C(=O)NN)cc1` gave HTT cytoprotect inactive, KDM4E inh inactive, ALDH1A1 inh inconclusive and HttQ103 aggreg inactive.
